# Data published in PubChem BioAssay AID651821 (The Scripps Research Institute Molecular Screening Center, 2012).
# In all, about 370,000 compounds went through this assay and about 4,700 (1.3%) were called active. Shown is part of a subset that was picked to be rich in actives. Unmarked numbers belong to inactive results.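 Rule for the calls: active = inhibition above the plate cutoff, the mean of all test compounds on that plate plus 3 SD (cut at about 35% in these data); inactive = the rest.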
# Experiment: binders of r(CAG) RNA repeats, primary screen, biochemical, fluorescence (AID 651821);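 note: 0% = DMSO alone and 100% = 100 µM mitoxantrone as full dye displacement; higher means more dye released from RNA so lower well fluorescence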
# Settings: r(CAG) RNA repeat, TO-PRO-1 dye displacement fluorescence; at 3 µM; hits give high values
row,Structure (SMILES),inhibition
1,CCOC(=O)[C@@]12CN(C(=O)OC(C)(C)C)CC=C1N(Cc1ccc(OC)cc1)C(=O)[C@H]2CC(=O)NCc1ccc(OC)c(OC)c1,1.18%
2,COc1ccc(NS(=O)(=O)c2cc(C(=O)Nc3ccccc3C(=O)O)ccc2C)cc1,74.6% (active)
3,CCOC(=O)/C=C/c1ccccc1O,0.7%
4,CCCNC(=O)Nc1ccc2c(c1)C(=O)N(C)[C@H]1CC[C@H](CC(=O)NCC3CCCCC3)O[C@@H]1CO2,2.13%
5,C=CCN1C(=O)[C@H](CC(=O)NCCCN2CCCC2=O)[C@@]2(C(=O)OCC)CCCC=C12,1.48%
6,COC(=O)C1=C(C)N(Cc2ccccc2C(F)(F)F)C(=NCC2CC2)NC1c1cccc(Cl)c1 (stereo not drawn),2.17%
7,Cc1ccc(C)c(Cn2nnc3c(=O)[nH]c(C(=O)Nc4ccc(F)cc4)nc32)c1,60.2% (active)
8,CCOC(=O)[C@H]1Nc2ccc(Cl)cc2[C@@H]2[C@H]1C1CC(c3ccccc31)N2C(=O)OCc1ccccc1 (stereo partly drawn),8.62%
9,CCc1ccc(N2CC(C(=O)Nc3ccc(S(=O)(=O)Nc4nccs4)cc3)CC2=O)cc1 (stereo not drawn),50.1% (active)
10,N#Cc1cccc(C(=O)NCC2CCN(C(=O)C(=O)c3cc4ccccc4o3)CC2)c1,2.89%
11,CCn1cc(/C=C(\NC(=O)c2ccc(C)cc2)C(=O)NCCN2CCOCC2)c2ccccc21,-0.63%
12,Clc1ccc(C(Cn2ccnc2)OCc2ccsc2Cl)c(Cl)c1 (stereo not drawn),2.12%
13,O=C(NCCC1=CCCCC1)C1CCN(S(=O)(=O)c2ccc(Cl)s2)CC1,1%
14,CC(C)(C)c1ccc(S(=O)(=O)NC(=O)C2(C)CCN2C(=O)CC2CC2)cc1 (stereo not drawn),5.41%
15,O=c1[nH]c(-c2ccccc2)cn1C1CCN(Cc2ccc(-c3nc4ccc(F)cc4nc3-c3ccccc3)cc2)CC1,14.3%
16,CCCCCCCCNS(=O)(=O)/C=C/c1cc(C)ccc1CNC(=O)OC(C)(C)C,5.11%
17,CC1CN(S(=O)(=O)c2ccc(C(=O)Nc3sccc3C(N)=O)cc2)CC(C)O1 (stereo not drawn),11.2%
18,CCOC(=O)C1C(C)C(C(C)(C)C)N(S(=O)(=O)c2ccc(C)cc2)C1c1ccccc1 (stereo not drawn),1.44%
19,Cc1cc(C(=O)Nc2ccc(C)c(S(=O)(=O)N3CCOCC3)c2)c2ccccc2n1,5.4%
20,O=C(C1CCCN1S(=O)(=O)c1ccccc1)N1CCc2ccccc2C1 (stereo not drawn),0.6%
21,COc1ccc(OCC(=O)Nc2nnc(-c3ccco3)s2)cc1,35.6% (active)
22,O=C1Nc2ccccc2C1=NN=Cc1ccco1,3.21%
23,C[C@@H](CN1C2=NC[C@@H](Cc3ccccc3)N2C[C@H]1Cc1ccc(O)cc1)NC(=O)CCC1CCCCC1,10.8%
24,COC(=O)c1ccc(COc2ccc(/C=C/C(=O)c3ccc(OC)c(CSCC(=O)O)c3)cc2OC)cc1,43.7% (active)
25,CC(C)CNS(=O)(=O)CC1NCCc2ccccc21 (stereo not drawn),5.19%
26,COC(=O)[C@]12C[C@H](CC(=O)N3CCOCC3)C(=O)N(Cc3ccc(Cl)cc3Cl)C1=C[C@H](COCc1ccccc1)O[C@@H]2C,4.28%
27,CCOc1ccc(N/C(N)=N/c2nc(C)c(C)c(=O)[nH]2)cc1,1.99%

row,Structure (SMILES),inhibition
1,COC(=O)Cc1nnn2c1[C@H](C)[C@H](c1ccccc1Br)OCC2,2.7%
2,COc1ccc(-c2ccccc2C2Cc3nnccc3CN2C(=O)Nc2ccccc2)cc1 (stereo not drawn),8.81%
3,COc1ccccc1-n1c(SCC(=O)O)nc2sc3c(c2c1=O)CCC3,5.16%
4,CCCc1cc(=O)[nH]c(SCC(=O)Nc2sc3c(c2C#N)CCCC3)n1,40.9% (active)
5,CCc1nnc(NS(=O)(=O)c2ccc(NC(=O)c3cccc(OC(F)(F)C(F)F)c3)cc2)s1,72.6% (active)
6,CCOC(=O)[C@]12CCCC=C1N(Cc1ccc(OC)cc1)C(=O)[C@@H]2CC(=O)NCc1cccs1,1.72%
7,N#Cc1c(-c2ccccc2)cc(-c2ccccc2)nc1SCC(=O)O,55% (active)
8,CCCCc1ccc(S(=O)(=O)NC(=O)C2(C)CCN2C(=O)c2ccccc2)cc1 (stereo not drawn),32.5%
9,COc1ccc(Br)c2c1C(=O)CC2,-1.62%
10,Oc1c(Cl)cc(Cl)c(Cl)c1Cc1c(O)c(Cl)cc(Cl)c1Cl,94% (active)
11,COc1ccc(OC)c(S(=O)(=O)Nc2ccccc2F)c1,-3.01%
12,c1ccc(CN=C2Nc3ccccc3CS2)nc1,-3.75%
13,Cc1ccc(S(=O)(=O)/N=C2\C=C(NS(=O)(=O)c3ccc(C)cc3)C(=O)c3ccccc32)cc1,59.4% (active)
14,COc1ccc(-n2c(SCC(=O)Nc3ccc4c(c3)OCCO4)nnc2-c2ccc(Cl)cc2)cc1,6.74%
15,COc1ccc(NC(=O)CSCc2ccc([N+](=O)[O-])cc2)cc1OC,-1.63%
16,CCC(=O)Nc1ccc2c(c1)C(=O)N(C)[C@H]1CC[C@H](CC(=O)NCCOC)O[C@@H]1CO2,-0.44%
17,COc1ccc2c(C(C)c3ccc(N)cc3)cn(C)c2c1 (stereo not drawn),5.87%
18,Cc1ccc(CSCC(N)C(=O)O)cc1 (stereo not drawn),5.4%
19,Cc1ccc(S(=O)(=O)N2[C@@H](c3cccc(Cl)c3)C(C(=O)O)=CC[C@H]2c2ccc(Cl)c(Cl)c2)cc1,25.1%
20,CCOC(=O)c1csc(NC(=O)Nc2cccc(OC)c2)n1,61.3% (active)
21,O=C(CSc1nnc(-c2ccccn2)n1-c1ccccc1)Nc1ccc2cn[nH]c2c1,3.05%
22,O=S(=O)(c1ccccc1)N1CCC(c2nc3ccccc3o2)CC1,0.56%
23,C[C@@H](NC(=O)c1ccccc1OCC(=O)Nc1ccc(I)cc1)C(=O)N(C)Cc1ccccc1,5.02%
24,Cc1cccc(N=Nc2c(O)[nH]c3ccc(F)cc23)c1,17.5%
25,CCC(C)C(N=C1NS(=O)(=O)c2ccccc21)C(=O)N1CCC(C)CC1 (stereo not drawn),-5.03%
26,Cc1ccc(-c2nnc(SCC(=O)Nc3ccc(Oc4ccccc4)cc3)n2Cc2ccco2)cc1,10.4%
